From PubChem BioAssay (EPA / NIEHS)
Several values for one entry are separate records, joined by “and”; a condition that tells them apart may be missing. Equal values may be shown once. Results filed as inconclusive are left out. Activity calls are given as the source filed them. The calls were made as follows: active = hit-call score of the fitted dose curve at least 0.9, where 1 is the maximum; inconclusive = response in the unintended direction; inactive = score below 0.9.

Columns and labels:
[1] = TOX21_p53_BLA_p2_viability: Viability Assessment in the Tox21 HCT-116 p53 Agonism Beta-lactamase Assay, Phase 2 (AID 2283591);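 also: compound exposure lasted 16 h at 37 °C; actives lower the ATP signal meaning cytotoxicity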
Outline: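 HCT116 p53-bla cells, 4000/well, dosed after 5 h plating (217-fold dilution of DMSO stocks) and incubated 16 h at 37C. Viability taken as cellular ATP by CellTiter-Glo luminescence after 30 min RT; signal loss marks cytotoxicity.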

[2] = biological target: Cellular tumor antigen p53 (Homo sapiens) (UniProt P04637); experiment: TOX21_p53_BLA_p2_ratio: Tox21 HCT-116 p53 Agonism Beta-lactamase Assay, Ratio, Phase 2 (AID 2283592)
Outline: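 Cleaved-to-uncleaved substrate ratio (460 vs 530 nm) measured in HCT116 cells with an inducible beta-lactamase reporter linked to p53 activity. Compounds incubated 16 h at 37C before 2 h room-temperature CCF4-AM loading.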

[3] = TOX21_p53_BLA_p3_viability: Viability Assessment in the Tox21 HCT-116 p53 Agonism Beta-lactamase Assay, Phase 3 (AID 2283593);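 also: cells exposed to compound for 16 h before reading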
Outline: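 HCT116 cells, 4000/well, dosed 5 h after plating by pin transfer (217-fold dilution from DMSO stock) and incubated 16 h at 37C, 5% CO2. Viability read as ATP luminescence with CellTiter-Glo after 30 min at room temperature.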

[4] = biological target: Cellular tumor antigen p53 (Homo sapiens) (UniProt P04637); experiment: TOX21_p53_BLA_p3_ratio: Tox21 HCT-116 p53 Agonism Beta-lactamase Assay, Ratio, Phase 3 (AID 2283596)
Outline: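 Cells were seeded at 4000/well, rested 5 h at 37C, then dosed with DMSO compound solutions (217-fold dilution) for 16 h. CCF4-AM substrate was loaded for 2 h at room temperature, and the 460/530 nm emission ratio was fitted for gain of signal versus DMSO.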

[5] = TOX21_p53_BLA_p4_viability: Viability Assessment in the Tox21 HCT-116 p53 Agonism Beta-lactamase Assay, Phase 4 (AID 2283597);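 also: hits lower the luminescence signal meaning cytotoxicity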
Outline: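 Viability is taken as cellular ATP: after 16 h compound exposure of HCT116 cells and a 2 h room-temperature CCF4-AM substrate step, CellTiter-Glo reagent is added and luminescence is measured 30 min later.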

[6] = biological target: Cellular tumor antigen p53 (Homo sapiens) (UniProt P04637); experiment: TOX21_p53_BLA_p5_ratio: Tox21 HCT-116 p53 Agonism Beta-lactamase Assay, Ratio, Phase 5 (AID 2283599)
Outline: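 HCT-116 p53-bla cells (4000/well) plated 5 h, dosed with compound (217-fold DMSO dilution) for 16 h at 37 C; CCF4-AM substrate 2 h at room temperature. Activity is the 460/530 nm emission ratio (405 nm excitation), fitted in gain-of-signal direction versus DMSO.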

[7] = TOX21_p53_BLA_p5_viability: Viability Assessment in the Tox21 HCT-116 p53 Agonism Beta-lactamase Assay, Phase 5 (AID 2283600)
Outline: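 Viability is taken from cellular ATP content, measured by luciferase luminescence in the same wells after the beta-lactamase ratio read. Cells are seeded at 4000 per well and exposed to DMSO-dissolved compounds, diluted 217-fold, for 16 h.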

[8] = biological target: Cellular tumor antigen p53 (Homo sapiens) (UniProt P04637); experiment: TOX21_p53_BLA_p4_ratio: Tox21 HCT-116 p53 Agonism Beta-lactamase Assay, Ratio, Phase 4 (AID 2283601)
Outline: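 HCT-116 p53 beta-lactamase reporter cells (4000/well) preincubated 5 h, then compound (217-fold dilution of DMSO stock) for 16 h at 37C. CCF4-AM substrate added 2 h at room temperature; 460/530 nm emission ratio fitted upward versus DMSO.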

THRB (gene 7068) [9] = biological target: THRB (gene 7068) (UniProt P10828); experiment: TOX21_TRB_BLA_Antagonist_Followup_ratio: Tox21 Thyroid Hormone Receptor beta Antagonism Beta-lactamase (BLA) Follow-Up Assay, Ratio (AID 2283958)
Outline: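 Using charcoal-stripped 2% FBS medium, human TRβ-LBD/GAL4 reporter HEK293T cells received test compounds for 18 h. The endpoint is the cleaved-to-uncleaved substrate ratio (460/530 nm).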

[10] = TOX21_TRB_BLA_Antagonist_Followup_viability: Viability Assessment in the Tox21 Thyroid Hormone Receptor beta Antagonism Beta-lactamase (BLA) Follow-Up Assay (AID 2283961)
Outline: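 Cytotoxicity is measured in parallel with the antagonist-mode TRβ beta-lactamase screen, using ATP-coupled luciferase luminescence. Engineered HEK293T cells are treated for 18 h with 11-point compound series in triplicate.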

THRB (gene 7068) [11] = biological target: THRB (gene 7068) (UniProt P10828); experiment: TOX21_TRB_COA_Antagonist_Followup_ratio: Tox21 Thyroid Hormone Receptor beta Antagonism through Coactivator Recruitment Follow-Up Assay, Ratio (AID 2283967)
Outline: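 GST-TRb LBD 5.0 nM + 0.10% BSA, compound added; fluorescein-SRC-2 peptide 200 nM, Tb-anti-GST Ab 2 nM. TR-FRET, ex 340 / em 520:495 ratio. Norm: DMSO 0%, T3 100%.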

[12] = biological target: Retinoic acid receptor RXR-alpha (Homo sapiens) (UniProt P19793); experiment: TOX21_TR_RXR_BLA_Antagonist_Followup_ratio: Tox21 Thyroid Hormone Receptor beta Retinoid X Receptor alpha (RXRa) Antagonism Beta-lactamase (BLA) Follow-Up Assay, Ratio (AID 2283972)
Outline: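 Antagonist mode used GAL4 UAS-driven beta-lactamase in HEK293T cells expressing RXRa, treated for 16 h with compound concentration series. Activity was taken from the blue/green (460:530 nm) ratio of cleaved to uncleaved substrate.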

[13] = TOX21_TR_RXR_BLA_Antagonist_Followup_viability: Viability Assessment in the Tox21 Thyroid Hormone Receptor beta Retinoid X Receptor alpha (RXRa) Antagonism Beta-lactamase (BLA) Follow-Up Assay (AID 2283979)
Outline: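 RXRa-bla HEK293T cells (2,500/well, phenol red-free DMEM, 2% charcoal-stripped FBS) were attached 5 h, then exposed to compounds at 11 concentrations in triplicate for 16 h at 37C. Viability measured by CellTiter-Glo ATP luminescence, bidirectional fitting versus DMSO.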

PGR (gene 5241) [14] = biological target: PGR (gene 5241) (UniProt P06401); experiment: TOX21_PR_BLA_Followup_Antagonist_ratio: Tox21 HEK293 Progesterone Receptor (PR) Antagonism Beta-lactamase Follow-Up Assay, Ratio (AID 2283934);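 also: PR-UAS-bla HEK293T cells stimulated with 1 nM R5020 agonist for 16 hr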
Outline: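 Measured in PR-UAS-bla HEK293T cells co-treated with compound and 1 nM promegestone for 16 hr; beta-lactamase ratio read after 2 h FRET substrate loading, with parallel CellTiter-Glo cytotoxicity.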

[15] = TOX21_PR_BLA_Followup_Agonist_viability: Viability Assessment in the Tox21 HEK293 Progesterone Receptor (PR) Agonism Beta-lactamase Follow-Up Assay (AID 2283935);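 also: signal loss means lower viability so actives are cytotoxic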
Outline: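 Viability is read as CellTiter-Glo luminescence, where loss of signal indicates cytotoxicity. The cells are PR-UAS-bla HEK293T given compounds for 16 hr at 37C and 5% CO2, in the same wells used for the bla readout.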

[16] = TOX21_PR_BLA_Followup_Antagonist_viability: Viability Assessment in the Tox21 HEK293 Progesterone Receptor (PR) Antagonism Beta-lactamase Follow-Up Assay (AID 2283936);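 also: cells exposed to compound with R5020 agonist for 16 h; hits lower the luminescence signal meaning cytotoxicity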
Outline: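 PR-UAS-bla HEK293T cells in medium with 2% charcoal-stripped FBS were treated with compounds plus R5020 for 16 hr at 37C. After the beta-lactamase read, CellTiter-Glo was added to the same wells and luminescence read after 30 min at room temperature.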

PGR (gene 5241) [17] = biological target: PGR (gene 5241) (UniProt P06401); experiment: TOX21_PR_LUC_Followup_Antagonist: Tox21 HEK293 Progesterone Receptor (PR) Antagonism Luciferase Follow-Up Assay (AID 2283938);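 also: curve fitted upward as signal gain over DMSO baseline despite antagonist label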
Outline: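 A follow-up to the PR bla screen using HEK293-PR-A-luc cells, multiplexed with cell viability to flag cytotoxicity. Reporter luminescence after 16 h compound exposure was analysed relative to DMSO.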

[18] = TOX21_PR_LUC_Followup_Antagonist_viability: Viability Assessment in the Tox21 HEK293 Progesterone Receptor (PR) Antagonism Luciferase Follow-Up Assay (AID 2283940)
Outline: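 Loss of CellTiter-Glo ATP signal indicates cytotoxicity in HEK293-PR-A-luc cells grown in 10% charcoal-stripped FBS medium, seeded 3,000 per well and incubated 16 h with compound at 37C.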

Measured: AC50

Sequence of THRB (gene 7068) (P10828 whole entry, looked up, the tested form may be a part): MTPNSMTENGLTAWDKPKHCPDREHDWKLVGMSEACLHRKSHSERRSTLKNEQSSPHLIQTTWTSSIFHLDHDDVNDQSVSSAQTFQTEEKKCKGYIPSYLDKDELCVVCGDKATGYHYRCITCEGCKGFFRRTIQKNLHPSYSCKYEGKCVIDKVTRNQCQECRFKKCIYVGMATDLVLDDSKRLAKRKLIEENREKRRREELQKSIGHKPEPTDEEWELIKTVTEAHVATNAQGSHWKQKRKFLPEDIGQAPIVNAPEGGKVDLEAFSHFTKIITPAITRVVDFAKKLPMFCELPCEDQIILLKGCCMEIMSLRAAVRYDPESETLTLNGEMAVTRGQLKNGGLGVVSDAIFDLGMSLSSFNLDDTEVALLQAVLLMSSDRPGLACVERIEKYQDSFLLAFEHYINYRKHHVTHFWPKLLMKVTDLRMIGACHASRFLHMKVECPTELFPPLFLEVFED
Sequence of PGR (gene 5241) (P06401 whole entry, looked up): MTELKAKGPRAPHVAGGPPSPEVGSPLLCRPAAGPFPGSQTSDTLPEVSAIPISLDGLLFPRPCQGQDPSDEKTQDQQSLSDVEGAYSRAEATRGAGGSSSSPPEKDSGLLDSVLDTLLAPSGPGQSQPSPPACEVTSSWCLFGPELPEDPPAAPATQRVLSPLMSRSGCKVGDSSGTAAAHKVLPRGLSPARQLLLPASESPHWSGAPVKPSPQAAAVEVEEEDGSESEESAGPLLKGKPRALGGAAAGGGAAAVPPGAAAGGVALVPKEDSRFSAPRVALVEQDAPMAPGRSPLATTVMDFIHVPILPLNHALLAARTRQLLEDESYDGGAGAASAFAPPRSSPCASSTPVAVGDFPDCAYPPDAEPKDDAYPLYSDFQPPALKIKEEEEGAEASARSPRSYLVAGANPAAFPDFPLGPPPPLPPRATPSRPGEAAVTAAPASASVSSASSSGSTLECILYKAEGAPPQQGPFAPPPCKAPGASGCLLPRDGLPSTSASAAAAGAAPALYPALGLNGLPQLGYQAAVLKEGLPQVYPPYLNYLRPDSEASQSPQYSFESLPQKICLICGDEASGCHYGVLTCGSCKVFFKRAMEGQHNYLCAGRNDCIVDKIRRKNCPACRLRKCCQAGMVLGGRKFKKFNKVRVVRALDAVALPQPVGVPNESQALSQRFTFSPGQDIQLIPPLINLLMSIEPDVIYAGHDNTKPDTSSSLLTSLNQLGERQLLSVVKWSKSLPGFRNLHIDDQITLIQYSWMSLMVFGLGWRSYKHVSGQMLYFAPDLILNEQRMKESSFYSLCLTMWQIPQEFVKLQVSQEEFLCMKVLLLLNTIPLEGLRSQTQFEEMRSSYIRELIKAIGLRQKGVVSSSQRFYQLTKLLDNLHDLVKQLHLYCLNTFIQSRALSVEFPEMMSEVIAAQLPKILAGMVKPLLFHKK
Sequence of Cellular tumor antigen p53 (Homo sapiens) (P04637 whole entry, looked up): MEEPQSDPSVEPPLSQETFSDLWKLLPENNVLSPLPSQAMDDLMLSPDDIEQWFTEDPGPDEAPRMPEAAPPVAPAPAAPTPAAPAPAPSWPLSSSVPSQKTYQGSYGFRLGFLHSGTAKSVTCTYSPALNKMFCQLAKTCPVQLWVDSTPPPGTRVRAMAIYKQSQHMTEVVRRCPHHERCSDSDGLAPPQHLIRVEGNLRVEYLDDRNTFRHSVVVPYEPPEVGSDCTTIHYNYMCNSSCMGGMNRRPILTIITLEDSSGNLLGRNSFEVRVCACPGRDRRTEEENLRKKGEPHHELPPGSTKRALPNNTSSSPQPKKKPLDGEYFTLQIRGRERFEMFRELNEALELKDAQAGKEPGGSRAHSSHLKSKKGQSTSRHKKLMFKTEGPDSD
Sequence of Retinoic acid receptor RXR-alpha (Homo sapiens) (P19793 whole entry, looked up, the tested form may be a part): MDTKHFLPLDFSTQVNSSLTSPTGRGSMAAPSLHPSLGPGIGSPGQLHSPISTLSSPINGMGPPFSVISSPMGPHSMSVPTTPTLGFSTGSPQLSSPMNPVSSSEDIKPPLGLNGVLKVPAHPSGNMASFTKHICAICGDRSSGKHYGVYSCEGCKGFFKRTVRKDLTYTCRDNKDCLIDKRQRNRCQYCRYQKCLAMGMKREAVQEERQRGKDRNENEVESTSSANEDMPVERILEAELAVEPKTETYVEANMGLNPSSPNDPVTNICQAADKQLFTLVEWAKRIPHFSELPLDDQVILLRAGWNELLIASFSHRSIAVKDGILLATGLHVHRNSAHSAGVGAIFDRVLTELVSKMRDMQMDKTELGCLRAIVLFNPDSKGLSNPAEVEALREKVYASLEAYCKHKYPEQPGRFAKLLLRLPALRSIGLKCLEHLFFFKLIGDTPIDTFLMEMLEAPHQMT

C#CCC(Cc1cnc2nc(N)nc(N)c2n1)c1ccc(C(=O)N[C@@H](CCC(=O)O)C(=O)O)cc1 (stereo not given in full)
active: [1] 245 nM | [2] 430 nM | [3] 301 nM | [4] 661 nM | [5] 385 nM | [6] 1.13 µM | [7] 538 nM | [8] 575 nM | [10] 440 nM | [12] 448 nM | [13] 542 nM
inactive: THRB (gene 7068) [9] | THRB (gene 7068) [11]

CCCC(=O)O[C@]1(C(=O)CCl)[C@@H](C)C[C@H]2[C@@H]3CCC4=CC(=O)C=C[C@]4(C)[C@@]3(F)C(=O)C[C@@]21C
inactive: [1] | [2] | [3] | [4] | [5] | [6] | [7] | [8] | THRB (gene 7068) [9] | [10] | THRB (gene 7068) [11] | [13]

COC(=O)C1=C(C)NC(C)=C(C(=O)OCCN2CCN(C(c3ccccc3)c3ccccc3)CC2)C1c1cccc([N+](=O)[O-])c1 (stereo not given)
inactive: [1] | [2] | [3] | [4] | [5] | [6] | [7] | [8] | PGR (gene 5241) [14] | [15] | [16] | [18]
active: PGR (gene 5241) [17] 23000 nM

Cc1cc(O)c(C(C)C)cc1Cl
inactive: [1] | [2] | [3] | [4] | [5] | [6] | [7] | [8]

N#C/C(=C1/SC[C@@H](c2ccc(Cl)cc2Cl)S1)n1ccnc1
inactive: [1] | [2] | [3] | [4] | [5] | [6] | [7] | [8] | [15] | [16] | PGR (gene 5241) [17] | [18]
active: PGR (gene 5241) [14] 33000 nM

Oc1ccc(N=Nc2ccccc2)cc1
inactive: [1] | [7] | [15] | [16] | PGR (gene 5241) [17] | [18]
active: [2] 87400 nM | [3] 75000 nM | [4] 87500 nM | [5] 75700 nM | [6] 74.7 µM | [8] 87800 nM | PGR (gene 5241) [14] 27500 nM

COC(=O)Nc1nc2ccc(Sc3ccccc3)cc2[nH]1
active: [2] 99.9 nM and 139 nM | [4] 163 nM and 98.8 nM | [6] 161 nM and 97.3 nM | [8] 122 nM and 96.1 nM | THRB (gene 7068) [9] 868 nM
inactive: [1] | [3] | [5] | [7] | [10] | THRB (gene 7068) [11] | [12] | [13]
